Screening results (PubChem)
GIRK2 act: Activates human GIRK2-containing potassium channels | P48051 | HEK293 GIRK2/NPY4 cells, thallium flux fluorescence | activation (% efficacy), % for hits at 37.5 µM | 34,000 tested, under 10 active | AID 1259324;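 active means primary screen hit, no activity in plain HEK293 cells, and in GIRK2-only cells above 5% efficacy rising with concentration; inactive means the rest, including fluorescent compounds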;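 further: efficacy is normalized control-subtracted fluorescence 15 s after thallium addition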
GluA2 TARP mod: modulates AMPAR-stargazin complexes | 40,000 tested, 3.5% active | HEK293 GluA2+stargazin, membrane potential dye (FDSS), glutamate EC50; hits were called plate by plate, in both directions | calls only at 30 µM | O88602+P19491;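 active means any of four per-well response measures lying three or more SD from its plate-wide compound average, in either direction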
Target sequence (O88602 whole entry, looked up): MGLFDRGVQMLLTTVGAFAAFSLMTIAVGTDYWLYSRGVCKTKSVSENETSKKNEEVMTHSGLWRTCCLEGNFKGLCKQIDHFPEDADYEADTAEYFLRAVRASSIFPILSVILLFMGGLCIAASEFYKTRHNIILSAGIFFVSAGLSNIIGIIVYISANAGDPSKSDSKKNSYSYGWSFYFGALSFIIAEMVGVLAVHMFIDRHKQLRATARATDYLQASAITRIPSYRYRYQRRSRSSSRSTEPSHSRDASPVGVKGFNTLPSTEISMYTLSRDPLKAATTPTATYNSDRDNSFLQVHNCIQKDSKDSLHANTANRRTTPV
Target sequence (P19491 whole entry, looked up): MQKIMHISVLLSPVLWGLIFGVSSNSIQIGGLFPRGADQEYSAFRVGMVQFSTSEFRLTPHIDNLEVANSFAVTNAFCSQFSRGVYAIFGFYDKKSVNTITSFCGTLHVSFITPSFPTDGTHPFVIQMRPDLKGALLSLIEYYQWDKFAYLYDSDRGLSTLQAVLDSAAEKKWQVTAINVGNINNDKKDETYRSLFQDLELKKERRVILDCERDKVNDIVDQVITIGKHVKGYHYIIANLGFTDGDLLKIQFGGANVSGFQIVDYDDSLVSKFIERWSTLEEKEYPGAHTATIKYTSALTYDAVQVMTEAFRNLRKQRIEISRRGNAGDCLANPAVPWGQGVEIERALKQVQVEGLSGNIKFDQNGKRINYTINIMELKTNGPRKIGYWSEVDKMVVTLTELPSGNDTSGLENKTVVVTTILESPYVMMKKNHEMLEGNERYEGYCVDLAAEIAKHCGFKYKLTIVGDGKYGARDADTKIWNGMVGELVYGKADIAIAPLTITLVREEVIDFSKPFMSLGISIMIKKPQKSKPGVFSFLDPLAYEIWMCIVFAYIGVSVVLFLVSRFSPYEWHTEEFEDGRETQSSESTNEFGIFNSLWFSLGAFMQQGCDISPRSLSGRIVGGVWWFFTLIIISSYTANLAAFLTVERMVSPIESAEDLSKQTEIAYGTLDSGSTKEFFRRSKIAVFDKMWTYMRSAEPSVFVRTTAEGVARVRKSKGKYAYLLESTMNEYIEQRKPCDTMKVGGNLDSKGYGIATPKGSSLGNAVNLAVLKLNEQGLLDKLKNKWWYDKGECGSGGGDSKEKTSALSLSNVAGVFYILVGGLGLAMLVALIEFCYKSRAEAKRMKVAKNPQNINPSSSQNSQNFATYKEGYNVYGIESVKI
The depositor's hits bear a star; i = inactive; / = not tested or not shown; + = active, no number; [ ] = remark or other dose. The full list was thinned out, with hits kept by preference.

SMILES	GIRK2 act	GluA2 TARP mod
CCOC(=O)c1ccc2nc(NC(=O)c3ccn(C)n3)sc2c1	i	+
Cc1cc(NC(=O)C(=O)NCC2CCN(C(C)C)CC2)c2ccccc2n1	i	+
Cn1c(=O)c2c(SCC(=O)N3CCOCC3)ccnc2n(C)c1=O	/	+
COc1ccc(SCCC(=O)Nc2ccc3c(c2)C(=O)NC3=O)cc1	i	+
Cn1cc(C(=O)N2CCCC2)cc(NC(=O)C(=O)c2c[nH]c3ccccc23)c1=O	/	i
CC(=O)CC1(O)C(=O)N(CCCOc2cccc3ccccc23)c2c(C)cccc21 (stereo not drawn)	i	/
CN1CCN(n2c3c(c(SCC(=O)Nc4nccs4)nc2=O)CCC3)CC1	i	i
CC(C)COC(=O)NCCc1nc2ccccc2[nH]1	/	i
O=C(C1CC1)N1CCN(c2ccc(-c3ccc(Cl)cc3)nn2)CC1	i	i
COc1ccc(F)cc1CN1CCN(c2cc(C)nc3c4c(C)cc(C)nc4nn23)CC1	i	+
COc1ccc(CCNC(=O)N(Cc2cccn2C)C2CC2)cc1	i	/
COC(=O)/C=C1\S/C(=N\Nc2nc(C)cc(C)n2)N(c2ccccc2)C1=O	/	+
O=C(COc1ccccc1)NCCn1ncc2c(N3CCN(c4ccccc4)CC3)ncnc21	i	i
COc1cccc(NC(=O)Cn2cccc(-c3nc(-c4ccc(Br)cc4)no3)c2=O)c1	i	+
O=C(NCC1(c2ccccc2)CCOCC1)Nc1ccccc1Cl	/	i
Cn1cccc1C(CNC(=O)c1cccs1)N1CCCCCC1 (stereo not drawn)	i	i
CCCCN(C)C(=O)Cn1c(C2CC(=O)N(Cc3ccc(F)cc3)C2)nc2ccccc21 (stereo not drawn)	i	+
O=C(NCc1n[nH]c(=O)c2ccccc12)c1ccc(=O)[nH]c1	i	i
COc1ccc(-c2csc(NC(=O)Cc3ccc(S(C)(=O)=O)cc3)n2)cc1OC	/	i
CCOc1cc(C)ccc1S(=O)(=O)N1CCCCC1	/	i
CC(C)N1CCC(CNC(=O)C(=O)NCc2ccc3c(c2)OCO3)CC1	i	i
COc1ccc(S(=O)(=O)N(Cc2ccsc2)Cc2ccccn2)cc1Cl	i	/
CC(=O)Cn1c(=O)c2c(nc3n(-c4ccccc4)c(C)c(C)n23)n(C)c1=O	/	i
CN1CCN(C(=O)C(=O)Nc2c3c(nn2-c2ccc(F)cc2)CS(=O)(=O)C3)CC1	i	i
CC(O)(CNC(=O)c1ccco1)C1CC1 (stereo not drawn)	i	i
SMILES	GIRK2 act	GluA2 TARP mod
COc1cccc(CCNC(=O)CC2CCCCN2S(=O)(=O)c2ccc(Cl)cc2)c1 (stereo not drawn)	/	+
O=C(Nc1ccc2c(c1)CN(S(=O)(=O)c1ccccc1)CC2)c1cnccn1	i	+
CS(=O)(=O)c1cccc(S(=O)(=O)Nc2ccc([N+](=O)[O-])cc2)c1	i	/
Cn1c(O)c(N=Nc2nc3c(c(=O)[nH]c(=O)n3C)n2CCCOc2ccccc2)c(=O)n(C)c1=O	/	i
COCCNc1nc2c(S(=O)(=O)c3ccccc3)nnn2c2ccc(Cl)cc12	i	i
CSc1ccccc1C(=O)Nn1cnc2c(cnn2-c2ccc(C)c(C)c2)c1=O	/	i
COc1ccc(C2(CNC(=O)NCc3ccccc3)CCCC2)cc1	i	i
CCOC(=O)N1CCN(CC(O)COc2ccc(C(=O)OC)cc2)CC1 (stereo not drawn)	/	i
O=C(CCCS(=O)(=O)c1ccccc1)Nc1nc2c(cc3c4c(cccc42)CC3)s1	i	i
O=C(NCCS(=O)(=O)N1CCN(C(c2ccccc2)c2ccccc2)CC1)c1ccccc1	/	i
CSc1ccccc1NC(=O)C(=O)NCCc1ccc(Cl)cc1	i	+
O=C(CSCc1ccccc1)N1CCN(c2ncnc3c2nnn3-c2ccccc2)CC1	/	i
Cc1nc(NCCNC(=O)Nc2ccc(Cl)c(C(F)(F)F)c2)cc(-n2cccn2)n1	i	+
N=c1c(C(=O)NC2CCCC2)cc2c(=O)n3ccccc3nc2n1C1CCCC1	i	+
COc1ccc2nc(-c3cccc(NC(=O)c4c(F)cccc4F)c3)cn2n1	i	i
O=C(c1ccno1)N1CC(c2nc(-c3ccsc3)no2)C1	i	/
Cc1ccc(C(CNC(=O)COc2ccc3ccccc3c2)N2CCOCC2)cc1 (stereo not drawn)	i	+
O=C(CSc1nccn(-c2ccc(F)cc2)c1=O)Nc1ccc(F)cc1	/	i
Cn1nnnc1SCC(=O)N1CCN(Cc2nnnn2-c2ccc(F)c(F)c2)CC1	i	i
O=C(NCCCn1cccc1)c1ccccc1C(F)(F)F	i	i
CC(C)c1nnc(C2CCN(S(=O)(=O)c3ccc4c(c3)CCCC4)CC2)o1	i	+
Cc1ccc(Cl)cc1N1CCN(C(=O)C2CC(=O)c3ccccc32)CC1 (stereo not drawn)	i	+
CCN(C(=O)CN1C(=O)c2ccccc2S1(=O)=O)c1ccccc1	i	i
CC(C)C(=O)Nc1ccc(SCC(=O)Nc2ccc(Cl)c(Cl)c2)nn1	i	i
Cc1cnn(C)c1C(=O)Nc1nc2ccc(S(=O)(=O)N(C)C)cc2s1	i	/
SMILES	GIRK2 act	GluA2 TARP mod
COc1cc(OC)c(NC(=O)Cn2nc3c(cc2=O)CCCC3)cc1Cl	i	+
O=C(/C=C/c1cccs1)Nc1nncs1	i	i
CN(C)C(CNC(=O)C1CCCCC1)c1cccs1 (stereo not drawn)	i	i
COc1ccc2nc(N3CC(C(=O)N4CCN(c5ncccn5)CC4)C3)sc2c1	i	i
O=C(c1ccc(Br)o1)N1CCC(Cn2cnc3ccccc32)CC1	i	+
CC(=O)c1ccc(NC(=O)c2cccc([N+](=O)[O-])c2)cc1	/	i
COc1ccc2sc(N(Cc3ccncc3)C(=O)c3ccccc3S(C)(=O)=O)nc2c1	i	i
COC(=O)C1=C(CS(=O)(=O)c2ccc(OC)c(OC)c2)NC(=O)NC1c1cccc(Cl)c1 (stereo not drawn)	/	i
CCc1ccccc1NC(=O)Cn1c(=O)n(C2CC2)c(=O)c2nscc21	i	+
O=C(Nc1ccc2c(c1)CN(C(=O)C1CC1)CC2)c1ccsc1	i	i
O=C(NCCS(=O)(=O)NC(c1ccccc1)c1ccccc1)c1ccccc1	/	i
O=C(Nc1ccc2ncsc2c1)c1ccc(C(=O)c2ccccc2)cc1	i	i
O=S(=O)(Nc1ccc2c(c1)OCCO2)c1c(Cl)cccc1Cl	i	i
Cc1cccc(C)c1NC(=O)C(=O)NCC1CCN(C(C)C)CC1	i	/
COc1ccc(NC(=O)CSc2ccc(NC(=O)c3ccco3)nn2)cc1OC	i	+
CCc1cc2c(=O)n(-c3ccccc3)c(SCC(=O)NCc3ccco3)nc2s1	/	i
Brc1cccc(-c2nnc3sc(-c4cccnc4)nn23)c1	i	+
COc1cc(OC)cc(C(=O)Nc2nnc(-c3ccco3)o2)c1	/	i
